PubChem BioAssay
Activity calls are given as the source filed them.

Test: budding yeast growth changes without added modifier – OD600, strain BY4716, 24 h, basal condition, primary screen (AID 1173)
Settings: S. cerevisiae BY4716 growth, OD600, 24 h; higher = more signal, called active from +8 up or from −8 down

z-score, inactive:
CC(C)OC(=O)C=C1C[C@@H](c2ccc(C#N)cc2)O[C@@H](c2ccc(C#N)cc2)O1 -0.709, CO[C@@H]1COC(=O)CC=C[C@@H](C)COC(=O)[C@H](COCc2ccccc2)NC(=O)CC=C[C@H]1C -0.591, CO[C@@H]1COC(=O)CC=C[C@@H](C)[C@@H]2C=C[C@H](O)[C@@H](COC(=O)CCC[C@H]1C)O2 -1.19, O=C1[C@H]2[C@H]3[C@H](O)[C@H](O)CC(=NO[C@@H]4O[C@H](CO)[C@@H](O)[C@H](O)[C@H]4O)[C@H]3CC[C@H]2C(=O)N1Cc1ccc2c(c1)OCO2 -0.159, C=CC[C@@H]1C=C[C@H](ON=Cc2ccc(C(=O)N3[C@H](c4ccc(C)cc4)[C@@H](C)CC[C@H]3C(=O)OC)cc2)[C@@H](CO)O1 -0.0957, COCCOC(=O)N1C(=O)[C@@]2(c3cc(C#Cc4ccc(OC)cc4)ccc31)[C@H](c1ccc(O)cc1)N1[C@H](c3ccccc3)[C@H](c3ccccc3)OC(=O)[C@H]1[C@@H]2C(N)=O -0.306, CC(C)(C)N1CC=CC23O[C@@H]4C=CCCOC(=O)C4[C@H]2C(=O)N(CCCCCO)[C@@H]3C1=O (stereo not given in full) -0.312, COCCOC(=O)N1C(=O)[C@@]2(c3cc(C#Cc4ccc(OC)cc4)ccc31)[C@H](C(=O)N1CCN(c3ncccn3)CC1)[C@H]1C(=O)O[C@H](c3ccccc3)[C@H](c3ccccc3)N1[C@@H]2c1ccc(OCCO)cc1 1.89, COC(=O)[C@@H]1CC[C@H](C)[C@@H](c2ccc(C)cc2)N1C(=O)c1ccc(C=NOC(C)CN2CCCCc3nc(C)c(C)cc32)cc1 (stereo not given in full) -0.104, CC(C)CON=C1[C@H]2CCn3c(=O)n(-c4ccccc4)c(=O)n3[C@H]2[C@H](O)[C@@H]2O[C@H]12 -0.813, COCC(=C=CC[C@@H](O)c1ccccc1OCCO)CCO -0.853, O=C1O[C@@H](c2ccccc2)[C@@H](c2ccccc2)N2[C@@H](c3ccc(OCCO)cc3)[C@]3(C(=O)Nc4ccc(C#CCCO)cc43)[C@@H](C(=O)N3CCCCCCC3)[C@H]12 -0.355, C#C[C@@H]1Oc2ccccc2S(=O)(=O)N2CCC[C@H]12 -2.6, CCCC[C@H]1OB(O)C[C@H]2C1=C(C)C[C@H]1C(=O)N(C)C(=O)[C@H]12 -2.09, O=C1[C@H]2[C@H]3[C@H](O)[C@H](O)CC(=NOC[C@@H](O)COCc4ccco4)[C@H]3CC[C@H]2C(=O)N1c1cccc(Oc2ccccc2)c1 0.22, CC(C)[C@H](NC(=O)OC(C)(C)C)[C@@H](O)CC(=O)OC(C)(C)C -0.448, CO[C@H]1COC(=O)CC=C[C@H](C)[C@@H](NS(=O)(=O)c2ccc(C)cc2)COC(=O)CC=C[C@@H]1C -1.66, CCOC(=O)CCN1C(=O)[C@H]2[C@H]3[C@H](O)[C@H](O)CC(=O)[C@H]3CC[C@H]2C1=O -0.329, NC(=O)NCC#Cc1ccc2c(c1)[C@]1(C(=O)N2)[C@H](c2ccc(O)cc2)N2[C@H](c3ccccc3)[C@H](c3ccccc3)OC(=O)[C@H]2[C@@H]1C(=O)N1CCCCCCC1 1.16, CCOC(=O)C[C@H]1[C@H](OC(=O)c2ccc(C(=O)c3ccccc3)cc2)[C@@H](NC(=O)c2ccc(-c3ccccc3)cc2)c2cc(OCCCO)ccc2N1C(=O)c1ccc2ccccc2n1 -1.1, O=C1[C@H]2[C@H]3[C@H](O)[C@H](O)CC(=NO[C@@H]4O[C@H](CO)[C@@H](O)[C@H](O)[C@H]4O)[C@@H]3CC[C@H]2C(=O)N1Cc1ccccc1 -0.391, CC(C)(C)N1C(=O)[C@H]2[C@H]3[C@H](O)[C@H](O)CC(=NOCc4ccccc4)[C@@H]3CC[C@H]2C1=O -0.245, C[C@@H](c1ccccc1)N1C(=O)[C@H]2[C@H]3[C@H](O)C=CC(=O)[C@@H]3CC[C@H]2C1=O -0.697, CC(C)(C)N1C(=O)[C@H]2[C@H]3[C@H](O)[C@H](O)CC(=NO[C@@H]4O[C@H](CO)[C@@H](O)[C@H](O)[C@H]4O)[C@@H]3CC[C@H]2C1=O -0.597, CCOC(=O)NN=C1C[C@@H](O)[C@@H](O)[C@@H]2[C@@H]3C(=O)N(C(C)(C)C)C(=O)[C@@H]3CC[C@@H]12 0.381
